Only some compounds are listed: those with a hit (about 2.4% of all), similar ones and a draw of the others.
eIF4H inh – human eIF4H binding inhibitors, primary screen, translation initiation inhibitor project, biochemical, uHTS, fluorescence polarization. Eukaryotic translation initiation factor 4H (Homo sapiens), Q15056. eIF4H fluorescence polarization binding assay. inhibition, % at 35 µM. hit rate 0.94% among 290,000;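 note: calls also rest on retests at 20 µM and on dose response follow-up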
PHOSPHO1 inh – PubChem AID 1565; Phosphoethanolamine/phosphocholine phosphatase (Homo sapiens), Q8TCT1; recombinant PHOSPHO1, absorbance phosphatase assay; inhibition, % at 13.3 µM; hit rate 1.1% among 290,000; in the data active = inhibition above about 60%
Efa HMGR inh – inhibitors of E. faecalis class II HMGR, primary screen, biochemical, Enterococcus faecalis; HMG-CoA reductase (Enterococcus faecalis, mvaE); purified E. faecalis HMGR, NADPH absorbance 340 nm kinetic; inhibition, % at 10 µM; hit rate 0.41% among 190,000; AID 1066, 2008;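 active = inhibition above a set limit, the median over all tested compounds plus 3 SD, cut at about 9.5% in these data; inconclusive = no clear call, values can overlap the other calls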;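 note: enzyme runs in reverse so mevalonate oxidation gives rising NADPH absorbance; 0% = complete reaction with DMSO and 100% = background rate lacking mevalonate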
MLLE-PAM2 inh – inhibitors of PABP1 MLLE–PAM2 peptide binding, primary screen, biochemical, fluorescence polarization, FITC-PAM2, GST-MLLE | Polyadenylate-binding protein 1 (Homo sapiens), P11940 | inhibition, % at 20 µM | hit rate 0.36% among 360,000 | AID 588489, 2011; in the data active = inhibition above about 35%, passing the limit was not always enough;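 note: plate controls were DMSO wells with GST-MLLE for no effect and wells lacking GST-MLLE protein for full effect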
Target sequence (P11940 whole entry, looked up): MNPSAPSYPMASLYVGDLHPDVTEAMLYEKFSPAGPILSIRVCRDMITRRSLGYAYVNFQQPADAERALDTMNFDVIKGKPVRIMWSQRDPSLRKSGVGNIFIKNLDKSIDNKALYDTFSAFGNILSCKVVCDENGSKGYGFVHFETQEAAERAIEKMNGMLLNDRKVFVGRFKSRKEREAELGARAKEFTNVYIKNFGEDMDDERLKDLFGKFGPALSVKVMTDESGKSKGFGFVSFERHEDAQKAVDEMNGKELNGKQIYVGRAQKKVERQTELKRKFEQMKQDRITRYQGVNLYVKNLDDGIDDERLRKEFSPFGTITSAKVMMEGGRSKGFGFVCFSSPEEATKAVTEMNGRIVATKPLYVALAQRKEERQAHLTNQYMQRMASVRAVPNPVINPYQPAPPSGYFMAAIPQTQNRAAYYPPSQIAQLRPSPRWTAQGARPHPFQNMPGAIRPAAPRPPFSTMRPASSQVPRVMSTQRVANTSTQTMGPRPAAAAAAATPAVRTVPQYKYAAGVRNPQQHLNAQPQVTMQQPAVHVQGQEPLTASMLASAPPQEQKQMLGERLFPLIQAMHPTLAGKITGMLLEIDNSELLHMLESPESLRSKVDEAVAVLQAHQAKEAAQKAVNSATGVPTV
PABP FP inh – PABP poly(A) RNA binding inhibitors, primary screen, biochemical, fluorescence polarization, uHTS; Polyadenylate-binding protein 1 (Homo sapiens), P11940; calls only at 35 µM; hit rate 1% among 290,000;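 note: calls also rest on retests at 20 µM and on dose response follow-up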
* = called active by the depositor; i = inactive; ? = inconclusive; nt = no result given; + = active, no number; ! = a repeat was not active. Unless noted, the rule behind the calls is not given here.

SMILES | eIF4H inh | PHOSPHO1 inh | Efa HMGR inh | MLLE-PAM2 inh | PABP FP inh
COc1cccc(Nc2nc(C(N)c3ccccc3)cs2)n1 (stereo not given) | nt | nt | nt | -23.4 | nt
Cc1ccc(C2(C(F)(F)F)NC(=O)N3CCCN=C3S2)cc1 (stereo not given) | -11.6 | 0.6 | -5.3 | -6.1 | i
Cc1c2cnn(CC(=O)NCCCN3CC(C)CC(C)C3)c(=O)c2c(C)n1Cc1ccccc1Cl (stereo not given) | -18.4 | 50.7 | nt | -4.4 | i
Cn1c(=O)c2[nH]c(Cc3cccc4ccccc34)nc2n(C)c1=O | nt | nt | nt | 7.4 | nt
COC(=O)C(C)NC(=O)c1cn(-c2ccccc2OC)c(=O)c2ccccc12 (stereo not given) | -4.2 | nt | nt | 7.8 | i
COc1ccc(Cc2c(O)nc(SCC(=O)NC34CC5CC(CC(C5)C3)C4)[nH]c2=O)cc1 | -4.4 | -3.1 | 6.2 | 40.8*! | i
CCc1ccc(NC(=O)C(=O)NCCOc2ccccc2Cl)cc1 | -9.7 | 11.3 | -3.7 | -12.5 | i
FC(F)(F)c1cc(-c2ccccc2)nc(N2CCCCC2)n1 | -4.6 | 11.4 | -0.8 | 3.6 | i
CCOc1cc(CNCCc2ccccc2)ccc1OCC(=O)NC(C)(C)C | -13.8 | -15.0 | 3.0 | -0.5 | i
Nc1c(C(=O)Nc2ccccc2)sc2nc(-c3ccco3)ccc12 | 75.3* | 16.8 | 2.8 | -16.2 | +
COc1cccc(CN2CCN(C3CCN(c4cccc(C)c4C)CC3)CC2CCO)c1 (stereo not given) | 5.7 | 23.4 | 0.3 | -4.4 | i
N#C/C(=C\C=C\c1ccccc1[N+](=O)[O-])C(=O)NC1CCCCC1 | -9.9 | 4.2 | -2.3 | 3.9 | ?
CC(OC(=O)c1cc(=O)[nH]c2ccccc12)C(=O)N1C(C)CCCC1C (stereo not given) | nt | nt | nt | -0.1 | nt
CC1=CC(=O)C(Sc2ccc(C)cc2)=CC1=O | nt | nt | nt | 35.3* | nt
C=CCC1(CC=C)CCCN1C(=O)Cn1nnnc1CN(C)C(C)C | -3.9 | -2.6 | nt | -6.5 | i
Cc1cc(NS(=O)(=O)c2ccc(NC(=O)c3cc4c(=O)n5ccccc5nc4s3)cc2)nc(C)n1 | 71.6 | 24.6 | -2.4 | -4.5 | +
Oc1ccc(/C=N/NC(=S)Nc2cccnc2)cc1O | 67.8 | 3.2 | 3.5 | 40.3* | +
CCNc1nc(NC(C)C)nc(NC(C)(C)C)n1 | -4.9 | 54.2 | 13.0* | -9.1 | i
CCOC(=O)c1ccc(N2C(=O)C3C(/C=C/c4ccccc4)OC4(C(=O)c5ccccc5C4=O)C3C2=O)cc1 (stereo not given) | 56.6 | 20.9 | -2.6 | -0.4 | +
O=C(O)c1ccc(Nc2nc(-c3cc4ccccc4oc3=O)cs2)cc1O | 50.9* | -85.2 | -0.5 | -51.2 | i
O=C(Cn1nnc2ccccc21)NNC(=O)c1ccccc1 | -3.1 | 1.5 | nt | 9.8 | i
O=C(COC(=O)C1CC2C=CC1C2)NCc1ccc(F)cc1 (stereo not given) | -2.0 | -5.1 | -2.6 | -6.0 | i
CC(/C=N/n1c(-c2ccncc2)n[nH]c1=S)=C\c1ccco1 | 84.1* | 9.0 | nt | -3.3 | +
CC(=O)Nc1ccc(C(=S)NCc2ccco2)cc1 | -10.1 | 94.5* | -1.4 | 29.4 | i
CCN1C(=NCCc2ccccn2)N[C@@H](c2cccc(F)c2)C(C(=O)OC)=C1C | nt | -86.2 | nt | -74.5 | nt
SMILES | eIF4H inh | PHOSPHO1 inh | Efa HMGR inh | MLLE-PAM2 inh | PABP FP inh
Cc1cc(OCC(=O)NCC2CCC(C(=O)O)CC2)c2c(C)c(C)c(=O)oc2c1 (stereo not given) | -6.0 | 3.1 | nt | 10.4 | i
CC(=O)N=C1SC2CS(=O)(=O)CC2N1c1ccc(-c2nc3ccc(C)cc3s2)cc1 (stereo not given) | 4.5 | 0.8 | -9.9 | nt | i
Cc1ccc(C(=O)OCC(=O)Nc2sc3c(c2C#N)CCCC3)cc1NC(=O)c1ccco1 | 38.3 | 63.9* | -3.8 | -3.5 | i
CCOC(=O)c1sc(N=NC2=C(O)CC(C)(C)CC2=O)c(C(=O)OCC)c1C | 59.5* | 47.6 | -3.7 | 49.0 | i
CC(C)Cn1c(-c2ccccc2)nc(=S)c2c1CCCC2 | 4.3 | -19.9 | -9.5 | 36.4 | i
COC(=O)c1c(NC(=O)C(=O)N2CCOCC2)sc2c1CCCC2 | -9.6 | 12.1 | nt | -5.3 | i
COCCn1c(C)cc(C(=O)CSc2nc3ccccc3o2)c1C | 18.8 | 97.8* | 1.5 | -8.8 | i
CC(C)N1CCCC(C)(C(=O)Nc2ccccc2)C1 (stereo not given) | nt | nt | nt | 9.7 | nt
COc1ccc([N+](=O)[O-])cc1N(CC(=O)NCCCOC(C)C)S(C)(=O)=O | -0.2 | 32.2 | -0.4 | -6.0 | i
O=C(O)c1cccc(NC(=O)c2ccc3c(c2)C(=O)N(Cc2ccco2)C3=O)c1 | 62.3* | 40.8 | 3.2 | 6.0 | i
CC(=O)c1coc2c1cc(O)c1ccccc12 | 6.0 | 64.4* | -6.5 | 0.8 | i
CCOc1ccc(NC(=O)CCC(=O)N/N=C(\C)c2cccs2)cc1 | -21.4 | 36.6 | nt | 5.6 | i
CC1(c2cccc(Br)c2)NC(=O)N(CC(=O)Nc2ccc3c(c2)OCCO3)C1=O (stereo not given) | nt | nt | nt | -21.5 | nt
CCN(C(=O)CN1CCCc2ccccc21)c1c(N)n(Cc2ccccc2)c(=O)[nH]c1=O | 98.9* | -29.9 | nt | nt | +
N#CCCn1nc(-c2ccccc2)c2ccccc2c1=O | -0.4 | 23.5 | nt | 5.7 | i
CCC(C)(C)n1nnnc1C(c1cc2ccc(OC)cc2[nH]c1=O)N1CCc2ccccc2C1 (stereo not given) | -0.2 | 14.4 | -0.5 | 71.5* | i
CCN1/C(=C/c2cc[n+](CCCS(=O)(=O)[O-])c3ccccc23)Sc2ccccc21 | 97.0* | -2.1 | -11.9 | -161.8 | i
CCOc1cc(CNCc2cccnc2)ccc1OCC(=O)NC(C)(C)C | -0.4 | 72.9* | 4.0 | -9.4 | i
O=C(N/N=C/c1ccco1)c1cccc(N2Cc3ccccc3C2)c1 | 91.1* | -20.1 | -1.4 | -1.7 | +
Cc1c(NC2=NC(C)(C)Cc3ccccc32)c(=O)n(-c2ccccc2)n1C | 3.0 | -4.4 | 11.4* | 1.7 | i
CCc1nc(Cl)c(C#N)c2c1CSC(C)(C)C2 | 3.6 | 0.8 | -1.0 | -4.5 | i
CCNC(=S)NNC(=O)c1cccnc1 | -4.1 | 11.3 | -3.3 | 12.6 | i
C#CCn1c(O)c(N=NC(=O)CNC(=O)c2cccnc2)c2ccccc21 | 0.8 | 1.8 | nt | -4.8 | i
Cn1cc(/C=N/NC(=O)c2ccc(C#N)cc2F)c2ccccc21 | 3.5 | 42.1 | -1.3 | 2.9 | +
Cc1ccc(C2C(C#N)=C(N)SC(N)=C2C#N)o1 | ? | 101.9* | 7.0 | nt | ?
CC(C)CN(CC(C)C)C1=N/C(=C\c2ccco2)C(=O)N1c1ccccc1 | 69.2 | -15.2 | -1.5 | -49.8 | +
CCOC(=O)N1CCC(N(CCN(C)C)C(=S)Nc2cccc(SC)c2)CC1 | 5.9 | -9.8 | -8.0 | 17.2 | i
Cn1cc([N+](=O)[O-])c(C(=O)Nc2ccc(C3CCCCC3)cc2)n1 | -1.1 | 4.9 | 11.2* | 5.2 | i
O=C(O)CC(C(=O)O)N1C(=O)/C(=C/C=C/c2ccco2)SC1=S (stereo not given) | 99.9* | 17.1 | nt | 7.1 | +

Screening data as filed in PubChem.
